Assay results from ChEMBL document CHEMBL3988442, “University of Dundee, Small-Polar-MMV Screening Library” (2021).
Screen size: about 48,000 compounds; about 13,000 (27%) showed an effect of 50% or more. The list shows a part of the results.

Each compound was assayed on Wolbachia pipientis (assay: Anti-Wolbachia Cell-Based Screen). Conditions: 5 µM.
Format: functional
Set-up: scale not given: in the data most compounds retested in dose-response had high values

Compound | Percent Effect [%]
Cc1csc(C(=O)N2CC[C@H](Oc3cccnc3C)[C@@H](O)CC2)c1 | 110.7
CN(CC(F)(F)F)C(=O)CN1CCC(c2cc3ccccc3[nH]2)CC1 | -8.939
CCC(C)(CC(=O)OC)NCc1c(C)noc1C (configuration not stated) | -10.12
CC[C@H](CO)NC(=O)c1coc(COc2ccccc2F)n1 | -31.99
COc1c(CNC2CCN(C(=O)C3CC3)CC2)c(C(C)C)nn1C | 2.531
CC(C)n1nc(Cn2cccc2)c2c1CN(Cc1ccoc1)C2.O=C(O)C(F)(F)F | -4.933
Cc1ccc(C(=O)Nc2ccc(N3CCCC3)cn2)cc1F | -12.84
CC(c1ccco1)N(C(=O)c1cc2c([nH]c1=O)CCCC2=O)C1CC1 (configuration not stated) | -5.594
COC[C@@]12CCO[C@@H]1CCN(Cc1sccc1C)C2.O=C(O)C(F)(F)F | 9.781
COc1ccc(C(C(=O)O)N2CCCN(C3CCCC3)CC2)cc1OC (configuration not stated) | 14.25
CSCCC1c2nc[nH]c2CCN1Cc1ccccc1C#N (configuration not stated) | -9.025
CS(=O)(=O)N1CC[C@]2(C[C@@H](Oc3ccccn3)CO2)C1.O=C(O)C(F)(F)F | -15.23
CCc1nc(C(=O)NCc2ccc(N3CCNC(=O)C3)c(F)c2)c[nH]1 | -14.99
COc1ccc(C(C)NCc2c[nH]nc2C)cc1OC.Cl (configuration not stated) | -6.737
COc1ccccc1CN(Cc1cccnc1)Cc1c[nH]c(C)n1 | -35.67
CC1CCN(S(=O)(=O)NCC2CCOc3ccccc3C2)CC1 (configuration not stated) | -7.362
OC[C@@H]1CCCN1c1ccc(-c2nc(COc3ccccc3)no2)cn1 | -5.727
Cc1noc(C(C)C)c1C(=O)NCC(c1ccccc1)N(C)C (configuration not stated) | 108.3
Cc1nc2c(c(N3CCC(CN4CCCC4=O)CC3)n1)CCNCC2 | -1.611
O=c1c2sccc2nc2n1CCN(Cc1cccs1)CC2 | 5.975
COCc1nc(CN2CCC3(CCCO3)CCC2=O)no1 (configuration not stated) | -11.19
Cc1ccc(OCC(=O)NCc2ccccc2F)nc1 | -9.663

Compound | Percent Effect [%]
CCCS(=O)(=O)N1C[C@H](N(C)Cc2ccco2)[C@@H]2OCCC[C@@H]21.O=C(O)C(F)(F)F | -9.069
COc1ccccc1C1CCN(c2ccc3cc[nH]c3n2)CC1 | 26.71
O=C(C1CC1)N1C[C@@H](F)[C@@H](OCc2nc3ccccc3o2)C1 | -16.99
O=C1NCCN(Cc2ccoc2)C1CC(=O)N1CCc2sccc2C1 (configuration not stated) | -12.03
Cn1cccc1C(=O)N[C@H]1CN(Cc2ccoc2)[C@@H]2CCCO[C@H]12.O=C(O)C(F)(F)F | 107.4
c1cc(C2CN(C3CCCC3)C2)n[nH]1 | 154.3
CC(C)c1nc(CN2CCCN(c3nccs3)CC2)no1 | 89.07
O=C(CCn1cccn1)N1CCC(C2CCN(c3ncccn3)CC2)C1 (configuration not stated) | 0.2616
Cc1csc2c(=O)n3c(nc12)CCN(C(=O)c1ccccn1)CC3 | 118.3
CC(C)c1ccc(OCCC(=O)N(C)CC(N)=O)cc1 | 4.31
Cn1cc(C(=O)N2CCCC(Cc3cnccn3)C2)cn1 (configuration not stated) | 110.5
Cc1noc(C(C)Nc2ccc3oc(C)nc3c2)n1 (configuration not stated) | 8.533
COCC1CN(Cc2ccc(C)o2)Cc2cnn(CC3CCOCC3)c21.O=C(O)C(F)(F)F.O=C(O)C(F)(F)F (configuration not stated) | 3.505
COCC(=O)N1CCC2(CCCN(Cc3cnn(C)c3)C2)C1 (configuration not stated) | 0.82
CC1=N[C@@]2(CC[C@@H]3CN(S(=O)(=O)C4CC4)C[C@@H]32)C(=O)N1CC(C)C | 6.738
C=Cc1ccc(CSc2nc3c(c(=O)[nH]2)CN(CCC)CC3)cc1 | -6.559
O=C1NCCN1C1CCN(Cc2coc(-c3ccccc3)n2)CC1 | 93.32
CC(C#N)CSc1ccccc1NCC(=O)Nc1ccc(F)cc1 (configuration not stated) | -2.506
COCCOc1ccc(NC(=O)N(C(C)C)C2CC2)cn1 | -14.55
CCCC(=O)Nc1sc(C(=O)OCC)c(C)c1C#N | 10.62
N#Cc1ccc(CN(CC(N)=O)C2CCCC2)cc1 | -1.161
CCc1cc(CNC(=O)N2Cc3ccccc3N(C)CC2C)[nH]n1 (configuration not stated) | 5.505

Compound | Percent Effect [%]
CS(=O)(=O)NCc1noc2c1CN(C(=O)c1ccsc1)CC2 | 8.076
O[C@H]1CN(c2nc(-c3ccccc3)no2)C[C@@H]1N1CCOCC1 | 10.35
COc1c(C(=O)N2CCOCC2)cnc2c1c(C)nn2C | 129.8
CCOC(=O)[C@]12CCCN(Cc3ccsc3)C[C@H]1CN(CCOC)C2.O=C(O)C(F)(F)F.O=C(O)C(F)(F)F | -11.63
CCN(C(C)c1cccc(O)c1)S(=O)(=O)c1cccnc1 (configuration not stated) | -1.511
O=C(NCC(c1ccc(F)cc1)N1CCOCC1)Nc1cn[nH]c1 (configuration not stated) | 114.1
Cc1nc(CNC2(C(=O)OC(C)(C)C)CCCC2)oc1C | -20.11
COc1ccc(CN(Cc2cncn2C)CC2CCCO2)c(OC)c1.O=C(O)CC(O)(CC(=O)O)C(=O)O (configuration not stated) | -9.808
CN(C)S(=O)(=O)c1ccc(-c2nc(C#N)c(NC3CC3)o2)o1 | 107.9
O=C(CCN1CCCC1=O)NCc1cccnc1Oc1ccccc1 | -4.21
CCn1cc(CN2CCCN(C(=O)c3ccc(C)o3)CC2)cn1 | 126.6
Cc1ccc2cc(C(=O)N3CCS(=O)(=O)CC3)[nH]c2c1 | -4.814
O=C(NCC1(O)CCC1)c1cccc(-n2cccn2)c1 | 119.5
Cc1nc(CN2CCCN(c3nccs3)CC2)no1 | 78.71
O=C(O)C(F)(F)F.O=C([C@H]1C[C@@H]2[C@@H](C1)OCCN2CC1CC1)N1CCCC1 | -8.225
Cc1noc(C2(C)CCN(C(=O)C(C)C)CC2)n1 | 126.4
O=C(O)C(=O)O.c1cnc(-c2noc(C3CN(Cc4ccsc4)C3)n2)cn1 | 20.73
CC(c1nc(-c2ccccc2)no1)N1CC(n2cccn2)C1 (configuration not stated) | -11.21
O=C([C@@H]1C[C@@H]2CCN(C3CCOCC3)C[C@H]2O1)N1CCCC1 | 111.9
C[S+]([O-])c1nncn1CC(=O)c1cccc(Cl)c1 (configuration not stated) | 6.672
COc1ccc(CNCC2CCN(CCO)CC2)cc1F | -13.55
Cc1nc(C(Cc2ccsc2)NC(=O)CN2CCOCC2)sc1C (configuration not stated) | 171.6

Compound | Percent Effect [%]
COc1ccccc1Oc1ncccc1CNC(=O)C1COC(=O)N1 (configuration not stated) | 98.82
CC(=O)N1CCN(C(=O)C[C@@H]2C[C@@H](C(C)C)[C@H](CC#N)C=C2C)CC1 | 4.574
O=C1c2cnc(N3CCOCC3)nc2CN1c1ccc2c(c1)OCO2 | -5.261
O=C(Nc1cc(Cl)ccn1)c1nc(N2CCCC2)ncc1Cl | -15.57
NC1(c2nc(-c3ccccc3)cc(=O)[nH]2)CCCC1 | -3.244
CN1CCC(c2cccc(NCc3ccncc3)n2)CC1 | 80.62
COCC(=O)NCc1cccnc1-n1cnc2ccccc21 | 13.4
CCC(=O)Nc1cc(Cl)ccc1C(=O)N(C)Cc1noc(CC)n1 | -2.438
CCNC(=O)c1ccnc(CC2COc3c(cccc3OC)C2)c1 (configuration not stated) | 109.1
Cn1cc(CN2C[C@@H]3COC[C@]3(C(=O)NCc3ccccn3)C2)cn1.O=C(O)C(F)(F)F.O=C(O)C(F)(F)F | -3.108
Cc1cccc2c(CCNC(=O)NCCC[S+](C)[O-])c[nH]c12 (configuration not stated) | 21.8
COCC1CC2(CCN(C(=O)c3occc3C)CC2)CO1 (configuration not stated) | -1.906
COCCN(C)C(=O)c1nc2c(s1)CCCN2c1ncccn1 | -1.851
Cc1cnc(C(=O)N2CCCn3c(nc(CN(C)C)cc3=O)C2)cn1.O=C(O)C(F)(F)F | -7.099
O=C(NCC1(N2CCOCC2)CCSC1)Nc1ccccn1 (configuration not stated) | 27.17
CSCc1noc(CN2CCC3(CC2)CC(=O)N(CC(C)C)C3)n1 | 6.142
O=C1CC[C@H]2CN(c3ncc(F)cn3)CC[C@H]2N1CCc1ccccc1 | -8.563
CC(C)Oc1ncccc1CNC(=O)N1CCOCC1 | 12.39
Cn1nc2c(cc1=O)CN(Cc1ccc(-n3cccn3)cc1)CC2 | 6.074
O=C(Cc1ccccc1O)NC1CCCN(c2ccccc2F)C1=O (configuration not stated) | 90.3
c1cc(CCN2CCCC2CN2CCCCC2)ccn1 (configuration not stated) | 39.01
COc1ccccc1C(=O)N1CCCC1c1nncn1CC(C)C (configuration not stated) | 2.233

Compound | Percent Effect [%]
CN1CC(C(=O)N(C)Cc2cc(-c3cccnc3)no2)NC1=O (configuration not stated) | -3.484
CS(=O)(=O)Cc1ccc(CNc2ncc(C#N)cc2Cl)cc1 | -4.102
CCc1cc(NCc2cc(CC(C)C)on2)n2nccc2n1 | -11.32
CCNc1cc2c(nn1)CCN(C(=O)CCc1c(C)noc1C)C2 | 85.75
CCN1CCN(CC(O)c2cc(Cl)ccc2Cl)CC1 (configuration not stated) | -3.784
CCn1nc(C)c(NC(=O)C(C)C)c1C | -2.093
O=C(O)C(F)(F)F.O=C(O)C(F)(F)F.c1cncc(C2COC3(CCN(CC4CC4)CC3)C2)c1 (configuration not stated) | 1.552
CN1[C@@H](c2ccccc2)[C@@H](C(=O)NCc2ccncc2)C[C@@]1(C)C(=O)O | 1.416
CC(C)c1nccn1C1CCCN(C(=O)c2ccc3c(c2)COC3)C1 (configuration not stated) | -6.912
Cc1cc(NC(=O)Cn2cnc(-c3cccs3)cc2=O)sn1 | 24.65
Cc1ccc(C(=O)N2CCC(Oc3ccc(F)cc3F)CC2)c(=O)[nH]1 | -17.81
Cc1ccccc1S(=O)(=O)NC(=O)C1(c2ccccc2)CCC1 | 93.86
CC(C(N)=O)N1CCc2onc(-c3cccc(F)c3)c2C1 (configuration not stated) | 31.58
COc1ccc(C(=O)NCCCOC(C)c2ccccc2)c(OC)c1 (configuration not stated) | 92.39
COc1cc(C)cc(OC)c1C(C(=O)O)N(C)Cc1c(C)nn(C)c1C (configuration not stated) | 77.2
O=C(Cc1cccc(F)c1)N1CCc2ncnc(NC3CCC3)c2CC1 | 110
COc1ccccc1C1(O)CCCN(C(=O)c2cnc(SC)nc2)C1 (configuration not stated) | 97.81
CC(C)N(C)CC(=O)NCC(Cc1ccc(F)cc1)C(N)=O (configuration not stated) | 103.5
COC[C@@]12CCO[C@@H]1CCN(C(=O)C1CC(F)(F)C1)C2 | -30.77
